# Assay results reported in PubChem BioAssay AID873 (PCMD, 2007).
# The campaign covered roughly 210,000 compounds. About 1,300 (0.62%) were called active.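 Rule for the calls: active = inhibition of 40% or more; inactive = the rest.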 For the sample, actives were picked, then their nearest neighbours and some compounds at random.
# Biological target: Kallikrein-5 (Homo sapiens) (UniProt Q9Y337)
# Assay: inhibition of kallikrein 5 (hK5) activity – biochemical, 1536-well, primary screen (AID 873);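 note: 0% = enzyme controls without compound and 100% = no-enzyme blanks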
# Details: recombinant hK5, fluorogenic AMC substrate cleavage; at 5 µM; active compounds read high
# Kallikrein-5 (Homo sapiens), sequence (Q9Y337 67-293 limits assumed): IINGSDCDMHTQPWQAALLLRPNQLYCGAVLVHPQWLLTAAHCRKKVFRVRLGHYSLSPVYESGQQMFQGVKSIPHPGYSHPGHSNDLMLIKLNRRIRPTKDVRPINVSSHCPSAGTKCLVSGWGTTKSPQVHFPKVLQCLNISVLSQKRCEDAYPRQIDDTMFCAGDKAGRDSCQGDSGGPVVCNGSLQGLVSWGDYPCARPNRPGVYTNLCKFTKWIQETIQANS
row,SMILES,inhibition
1,CSc1nc(-c2ccco2)nn1C(=O)CCc1ccccc1,-9.9% (inactive)
2,Cc1cc2c(cc1C)N(Cc1ccccc1)C1=NCCCN12,-0.81% (inactive)
3,COc1ccc(-c2noc(CN(C)S(=O)(=O)c3ccc(C)cc3)n2)cc1,1.11% (inactive)
4,Nc1ccc2nn(-c3ccc(Cl)cc3)nc2c1,-10.3% (inactive)
5,Cc1nc(N)[nH]c(=O)c1Oc1cccc(C(F)(F)F)c1,-0.74% (inactive)
6,CC(C)(C)OC(=O)NCCCCCC(=O)N/N=C/c1coc2ccccc2c1=O,-0.18% (inactive)
7,COC(=O)c1sccc1NC(=O)CC1C(=O)NCCN1C(=O)Nc1ccc(F)cc1F (stereo unspecified),-1.42% (inactive)
8,CC(C)C(c1nnnn1C(C)(C)C)N1CCN(Cc2cccnc2)CC1 (stereo unspecified),4.44% (inactive)
9,CCOC(=O)CN(C)S(=O)(=O)c1ccc(-c2cc(C(=O)OC)sc2C(F)(F)F)cc1,74.9% (active)
10,O=C(NCCc1ccccc1)c1ccc(OCCOc2ccccc2)cc1,79.7% (active)
11,CC(C)c1ccc(NC(=S)NNc2ccc(Cl)c(C(=O)O)c2)cc1,5.6% (inactive)
12,Cc1nc2ccccc2nc1N/N=C/c1ccc(O)cc1O,-20.8% (inactive)
13,Cc1cc(C)nc(Nc2n[nH]c(-c3ccccc3N)n2)n1,-1.46% (inactive)
14,Cc1cc(=O)oc(C)c1C(=O)N1CCCCC1,-21.2% (inactive)
15,CC(=O)c1sc2nc(SCC(=O)N3CCCCC3)[nH]c(=O)c2c1C,-8.76% (inactive)
16,CCC(=O)Nc1ccc(C(=O)Nc2cccc(OC)c2)cc1,-2.36% (inactive)
17,Cc1cccc(NC(=S)Nc2ccc(Br)cc2)c1,3.76% (inactive)
18,Cc1cccc(NC(=S)NC23CN4CN(CN(C4)C2)C3)c1,44.6% (active)
19,COc1ccc(-c2nn(C)c(=O)c3ccccc23)cc1CNC(=O)C1CCCCC1,1.08% (inactive)
20,Cc1cc(=O)[nH]c(SCC(=O)Nc2ccc(Br)cc2)n1,2.46% (inactive)
21,COc1cccc(NC(=O)c2ccccc2SC)c1,-2.44% (inactive)
22,COCCNC(=S)N1CCN(C)CC1,0.97% (inactive)
23,CNC(=O)NC(=O)C(C)N1CCN(C/C=C/c2ccccc2)CC1 (stereo unspecified),-1.97% (inactive)
24,Cc1ccccc1CSc1nnc(CCCCCNC(=O)OC(C)(C)C)o1,0.98% (inactive)
25,O=C(O)CCCCCCCCCC[n+]1ccccc1,-3.11% (inactive)
26,Cc1ccc(S(=O)(=O)N(C)CC(=O)OCC(=O)Nc2ccccc2)cc1,2.05% (inactive)

row,SMILES,inhibition
1,O=C(Nc1ccccc1-c1ccccc1)c1cccs1,40% (active)
2,CCN(CC)c1ccc(/C=N/NC(=O)c2cnccn2)c(O)c1,-3.69% (inactive)
3,O=C(Cc1ccccc1)N1N=C(c2ccncc2)CC1(O)C(F)(F)F (stereo unspecified),-2.66% (inactive)
4,COc1ccc(CC(=O)NCC(=O)N/N=C/c2cc(Br)ccc2OC)cc1,-3% (inactive)
5,Clc1ccc2nc(-c3ccccc3)nc(C(Cl)Cl)c2c1,0.33% (inactive)
6,CCOc1ccccc1NC(=O)CCN1CCN(S(=O)(=O)c2ccc(OC)cc2)CC1,0.91% (inactive)
7,C/C(Cc1ccccc1)=N\NC(=O)CNC(=O)c1ccc2c(c1)OCCO2,-2.98% (inactive)
8,Cc1ccc(Nc2nc(N)nc(CN3CCN(Cc4ccccc4)CC3)n2)cc1Cl,-2.25% (inactive)
9,COc1cccc2c(O)cc(=O)n(C)c12,-13.9% (inactive)
10,COc1ccc(OC)c(NC(=O)N[C@H](Cc2ccccc2)C(=O)NN)c1,-9.7% (inactive)
11,Cc1ccnc(NC(=O)CCC(=O)N(CC(=O)NCc2ccccc2)Cc2ccco2)c1,-56.9% (inactive)
12,CCOC(=O)c1ccc(NC(=O)c2cc(=O)[nH]c3ccccc23)cc1,-1.31% (inactive)
13,C=CCN(C(=O)Nc1ccc2oc(C)nc2c1)c1ccccc1,-6.89% (inactive)
14,CCCOc1ccc(C(=O)NCCc2ccccc2)cc1,-7.86% (inactive)
15,Cc1ccc(OCC(O)CN2CCN(CC(O)COc3ccc(C)cc3Cl)CC2)c(Cl)c1 (stereo unspecified),45.3% (active)
16,C=CCN(C(=O)Nc1ccc2c(c1)nc(C)n2C)c1ccccc1,41% (active)
17,O=C(NCCOc1ccccc1)c1ccccc1,-2.43% (inactive)
18,CCCc1cc(-c2nc(-c3ccc(C)cc3)cs2)ccn1,-10.9% (inactive)
19,COc1ccc(C(=O)Nc2cccc(S(C)(=O)=O)c2)cc1,9.53% (inactive)
20,Cc1nnc(SCC(=O)N2CCOCC2)[nH]c1=O,-13.7% (inactive)
21,CC(C)CNc1ncnc2c1cnn2Cc1ccc(Cl)cc1,-1.93% (inactive)
22,Cc1nnc(SCC(=O)N2CCc3ccccc3C2)s1,16.7% (inactive)
23,C=C1CCN([C@H](C(=O)NCc2cc(OC)c(OC)c(OC)c2)C(C)C)S(=O)(=O)c2ccccc21,0.63% (inactive)
24,COC(=O)c1sc(C(F)(F)F)c(-c2ccccc2)c1S(=O)(=O)N(C)C,0.56% (inactive)
25,O=C(CSc1nnc(-c2cccnc2)n1Cc1ccco1)c1ccc(Cl)c(Cl)c1,-11.9% (inactive)
26,CC(C)(C)n1nnnc1C(c1cccs1)N(Cc1cccnc1)CC1CCCO1 (stereo unspecified),45% (active)

row,SMILES,inhibition
1,OC(CNCc1ccc2c(c1)OCO2)COc1ccccc1 (stereo unspecified),2.06% (inactive)
2,COc1ccc(N2CCC(CNC(=S)Nc3c(C)cccc3C)C2)cc1 (stereo unspecified),-0.97% (inactive)
3,CCc1cc(CNC(=O)CC2C(=O)NCCN2Cc2ccccc2C(F)(F)F)on1 (stereo unspecified),-3.44% (inactive)
4,CCC(C)OC(=O)C(C)Oc1ccc(-c2ccccc2)cc1 (stereo unspecified),54.9% (active)
5,O=C(Nc1n[nH]c(C(F)(F)F)n1)c1cccs1,40.9% (active)
6,C/C(=N\NC(=S)NCc1ccccc1)c1ccc(Cl)cc1,56.7% (active)
7,CCOc1ccccc1N1CN(Cc2ccccc2)CNC1=S,-6.7% (inactive)
8,CCc1c(C)nc2c(-c3ccccc3)c(C)nn2c1Nc1ccc(NC(C)=O)cc1,-10.1% (inactive)
9,CCC(=O)/C=C1\Sc2ccccc2N1CC,-8.47% (inactive)
10,CCOc1ccccc1NC(=O)CCc1ccc(C)o1,118% (active)
11,Cc1[nH]n(-c2ccccc2)c(=O)c1N=Nc1ccccc1C(=O)N1CCCCC1,3.28% (inactive)
12,Cc1[nH]n(C)c(=O)c1C(=O)c1c(-c2c(Cl)cccc2Cl)noc1C,5.65% (inactive)
13,Cc1nc(SCC(=O)N2CC(=O)Nc3ccccc32)c2c(C)c(C)sc2n1,-0.11% (inactive)
14,Cc1ccc(-c2csc(-c3cc(C)on3)n2)cc1,44.8% (active)
15,O=C(O)CCCC(=O)Nc1ccc(Oc2cccc(C(F)(F)F)c2)nc1,-2.65% (inactive)
16,O=C(Nc1ccc(Oc2ccccc2)cc1)c1ccco1,69.2% (active)
17,COc1ccc(-c2noc(CSc3ccc(C)cc3)n2)cc1,55.4% (active)
18,CC12COC3(C(=O)Nc4ccc(Cl)cn4)CC1CCC32C (stereo unspecified),-6.22% (inactive)
19,Cc1cccn2c(CNCC(C)Oc3cccnc3)c(C(=O)N3CCOCC3)nc12 (stereo unspecified),-2.01% (inactive)
20,O=C(NC1CCCCC1)c1cc(C2CC2)on1,-1.29% (inactive)
21,O=C(Nc1ccc(Cl)cc1)Nc1ccc(Oc2cccnc2)nc1,62.9% (active)
22,Cn1c(=O)c2c(-c3cccc(Br)c3)c(C#N)c(N)nc2n(C)c1=O,2.05% (inactive)
23,COC(=O)c1ccc(NC(=O)c2ccco2)cc1,-16.9% (inactive)
24,N#C/C(=C/c1ccc(-c2ccccc2[N+](=O)[O-])o1)C(=O)NCCN1CCCCC1,1.64% (inactive)
25,O=C(NNc1cc(Cl)cc(Cl)c1)c1c(F)cccc1Cl,1.1% (inactive)
26,COC(=O)c1nc(NC(=O)c2ccc(F)cc2)n[nH]1,1.4% (inactive)

row,SMILES,inhibition
1,CCOc1ccccc1NC(=O)Nc1cc(OC)ccc1OC,-0.87% (inactive)
2,O=C(CSc1nnc(-c2cccnc2)n1Cc1ccco1)c1ccc(Cl)cc1,-15.7% (inactive)
3,Cn1c2ccc(F)cc2c2nnc(NN)nc21,3.58% (inactive)
4,CC(=O)c1ccc(S(=O)(=O)N2CCN(C(=O)/C=C/c3ccc4ccccc4n3)CC2)cc1,-6.25% (inactive)
5,C=CCNC(=O)c1ccc2c3n(nc2c1)-c1ccc(C)cc1CO3,2.58% (inactive)
6,COC(=O)C1=C(C)N=C2SC(C)C(=O)N2C1/C=C/c1ccccc1 (stereo unspecified),61.9% (active)
7,Cc1nc2cc(NC(=O)Nc3cccc(F)c3)ccc2n1C,17% (inactive)
8,CC(=O)c1ccc2c(c1)OCCOCCOc1ccc(C(C)=O)cc1OCCOCCO2,-1.51% (inactive)
9,Cn1c2c(c(=O)n(C)c1=O)C1c3ccccc3OCC1C(C)(C)O2 (stereo unspecified),-2.4% (inactive)
10,O=c1[nH]c2cccnc2n1-c1ccc([N+](=O)[O-])cc1,0.04% (inactive)
11,O=C(NCCc1csc(-c2ccccc2)n1)c1ccccc1F,0.78% (inactive)
12,C=CCNC(=S)N/N=C/c1ccc(C)s1,-12.8% (inactive)
13,O=C(O)Cc1ccc(NC(=O)C2CCCCC2C(=O)O)cc1 (stereo unspecified),46.5% (active)
14,C/C(=N\NC(=S)NCc1ccccc1)C1CCCCC1,-4.43% (inactive)
15,O=c1c(/C=N/O)coc2ccc(Cl)cc12,3.19% (inactive)
16,NC(=O)Cc1ccc2c(c1)[nH]c1ccccc12,49.5% (active)
17,CCN1CCN(c2nc(Nc3cccc(F)c3)nc(N)c2[N+](=O)[O-])CC1,1.83% (inactive)
18,NC(=O)c1nsc(C(=O)N(CC(=O)NCc2ccc(F)cc2)Cc2ccco2)c1N,69.4% (active)
19,O=C(O)CSc1nccc2ccccc12,-3.99% (inactive)
20,S=c1nc2ccccc2c2nc(-c3cccnc3)[nH]n12,-1% (inactive)
21,COc1ccc(NC(=O)C2=NNC(=O)CC2)cc1S(=O)(=O)N1CCCCC1,-2.9% (inactive)
22,Cc1onc(NC(=O)c2ccc([N+](=O)[O-])o2)c1Br,47.1% (active)
23,CC(C)c1csc(CN2CCC(CO)(Cc3ccccc3)CC2)n1,40.6% (active)
